From the supplement of paper PMC6555819

What was measured:
Test in all cases: PBM binding z-score (relative to random genomic background probes); higher = stronger binding; sequences stand for … in GC…GCGATTGACAGCGTAGAATGAAGG
[1] = test system: RARb homodimer (NR concentration 270 nM)
In short: (§1)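 Custom Agilent 4×180K protein-binding microarrays carried double-stranded probes. Their 34-nt variable regions held direct-repeat seeds, single-nucleotide variants, half-site ablations and random human genomic background sequences. Arrays were incubated 1 h with ligand-free nuclear receptor dimers in PBS pH 7.4, 2% milk, 0.02% Triton X-100, 1 mM DTT, 0.2 mg/mL BSA and 0.4 mg/ml salmon testes DNA. Antibodies against each partner (one per run) detected binding, and scanned fluorescence was regression-normalized. Binding z-scores use random background probes as reference.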

[2] = test system: RARg:RXRa (NR concentration 270 nM, RXRa partner concentration 90 nM)
In short: as §1

[3] = test system: RARg homodimer (NR concentration 270 nM)
In short: as §1

[4] = test system: RXRa DBDmut IVT, anti-RXR (DBD mutation: RXRa K156A/R161A, NR concentration 90 nM)
In short: as §1

[5] = test system: RXRa homodimer (NR concentration 180 nM)
In short: as §1

[6] = test system: THRa:RXRa (NR concentration 90 nM, RXRa partner concentration 90 nM)
In short: as §1

[7] = test system: THRa homodimer (NR concentration 90 nM)
In short: as §1

[8] = test system: VDR homodimer (NR concentration 270 nM)
In short: as §1

Sequence | PBM binding z-score [1] | PBM binding z-score [2] | PBM binding z-score [3] | PBM binding z-score [4] | PBM binding z-score [5] | PBM binding z-score [6] | PBM binding z-score [7] | PBM binding z-score [8]
CCTACTGGGCCAAAAAGGTCATTGGTGCCGATAA | 4.58 | 4.6 | 4.13 | 0.562 | 4.92 | 3.13 | 0.738 | 2.89
GGAACGAGGGCATTCAAGTTGATAGCATGGCGAT | 0.771 | 1.04 | 1.74 | 3.23 | 0.697 | 3.52 | -0.291 | 2.77
CCTATTAGGTGACCATAAGGGCAACCGAAGCTCG | 2.13 | 2.09 | 1.22 | -0.22 | 1.08 | 2.64 | 1.52 | 0.127
TTACCAAGGTGAGGTGAGGTCGTTGATCCAACTC | 2.09 | 1.42 | 1.41 | 0.267 | 1.86 | 4.41 | 2.84 | 2.28
CCGAGTGGGGCAAGGTTACCATAACGCACAGCCA | 1.3 | 1.07 | 1.2 | -0.421 | 1.3 | 1.53 | 0.265 | 0.121
ACTAGCAGGCCGAGTTTGGGTCACTCAAACAAAG | 1.65 | 1.04 | 0.63 | -0.134 | 0.562 | 2.17 | 0.853 | 0.396
ACTCGAAGGACAAAGGTCAGAGCTACGCCAGTGA | 4.53 | 5.85 | 4.94 | 0.729 | 4.69 | 3.02 | 0.499 | 0.565
TAGCCTAGGTCATGCGGGCCATTATAGTGTCGGC | 3.04 | 4.02 | 4.28 | 1.05 | 3.23 | 3.16 | 1.17 | 1.49
ATATGTAGGTCACATCCGGGTCATTCAGGCTATG | 4.84 | 6.67 | 5.7 | 2.15 | 5.28 | 4.65 | 2.94 | 3.78
GCTAGTTGGTCAGTAAAAGGTCGCACACCGGTCG | 2.98 | 2.68 | 1.8 | 0.145 | 1.95 | 1.61 | 0.192 | 0.447
TCTAGTTGGCCAAAGGTCACACACTCGAAATGCG | 5.04 | 6.5 | 6.31 | 1.5 | 7.78 | 3.78 | 1.77 | 2.27
CCTAGCAGGCCTGGGTCACTCAAGCATTTCGCTT | 1.69 | 1.25 | 0.967 | -0.144 | 0.958 | 1.48 | 0.229 | -0.269
TTACCAAGGTGAAAGGTCGTTAATGCACGCCTTG | 2.23 | 3.93 | 2.08 | 0.25 | 5.05 | 3.23 | 0.834 | 0.976
CCGACTGGGGCATAAGGTTACCATCAGCCAGCCC | 1.72 | 1.41 | 1 | -0.242 | 1.03 | 1.98 | 1.33 | -0.0619
CCTAGCAGGCCAATCTGGGGCACTCAAGGCTTGA | 0.233 | -0.125 | 0.0351 | -0.585 | -0.29 | 1.65 | -0.87 | -0.374
CTACCAAGGAGAACAAGGTCGTTGATTACTATTC | 1.14 | 0.413 | 0.266 | 1.2 | 0.732 | 1.87 | 1.05 | 1.73
TGAGTGAGGTTAAAGATCAGGGAACGTGGCGTCG | 1.06 | 2.51 | 1.37 | 1.05 | 4.01 | 2.43 | 0.575 | 0.834
TCATATAGGTACACAGGTGAAAGTCCGTAAGTTA | 1.25 | 0.77 | 0.513 | 2.06 | 1.27 | 0.937 | 0.627 | 1.07
TCTATTACTTGATTAGGGCAACCGAAACAGCGGA | 0.543 | 0.675 | 0.616 | 1.1 | 0.781 | 0.792 | 0.73 | 0.603
ACTATTAGTTGAGACGACGGCAACCGATAGGTTG | -0.491 | 0.00753 | 0.223 | -0.0527 | 0.0138 | -0.529 | -0.596 | -0.117
GCTAGTTGGTCAGTAAAAGTTCACACACCGGTCG | 3.69 | 3.04 | 2.42 | 1.07 | 1.82 | 1.46 | 0.436 | 2.91
ACTAGTTGGTCAGCGGAGGTCACACACAATTCGG | 4.09 | 3.96 | 4.21 | 0.9 | 3.77 | 4.32 | 2.89 | 3.02
ATCGAAAGGTCGAAGTGAGTATAGAGAAAGGGAA | 1.86 | 3.79 | 3.6 | 1.4 | 3.83 | 1.81 | -0.426 | 0.425
TGAATGAGGTTATAGATCAGGGAACGTGGCGTCG | 0.339 | 1.36 | 1.02 | 0.491 | 2 | 2.05 | 0.416 | 0.618
CGAACTAGGTCATCCAGGACAGTGCATACATTGA | 3.21 | 4.04 | 4.52 | 2.45 | 2.88 | 3.65 | 2.06 | 2.29
CCTTACGGATCACGAGGTTATAGCACGACGAGCG | 1.15 | 0.741 | 0.714 | 0.575 | 1.62 | 1.52 | 1.08 | 1.06
GCTAGTTGGTCAGTAAAACGTCACACACCGGTCG | 0.309 | -0.139 | 0.216 | -0.207 | -0.264 | -0.444 | -0.619 | -0.255
CCAGACAGGTGAGAAGTTAACTCAGCCTCGATTA | 0.312 | 0.26 | 0.42 | 0.268 | 0.0935 | 0.0119 | -0.003 | -0.158
